An excerpt weighted towards active compounds, which were near 3.4% of everything screened.
MITF inh: MITF inhibitors, primary screen, biochemical, AlphaScreen, human. inhibition, % at 2.6 µM. hit rate 0.91% among 650,000. AlphaScreen MITF homodimerization, bead proximity signal. Microphthalmia-associated transcription factor (Homo sapiens), O75030; in the data active = inhibition above about 50%
GPR151 activ: activators of human GPR151, primary screen, cell-based, PathHunter beta-arrestin, luminescence; G-protein coupled receptor 151 (Homo sapiens), Q8TDV0; hit rate 1% among 650,000; PathHunter beta-arrestin GPR151 cells; activation, % at 11.2 µM; in the data active = activation above about 4.9%
TEAD-YAP inh: TEAD-YAP interaction inhibition, primary screen, TEAD-YAP interaction inhibitor project, luminescence, HEK-TIYL cells. TEAD-Gal4/YAP UAS-luciferase luminescence. inhibition, % at 9.12 µM. hit rate 1.4% among 640,000. AID 1259422, 2018; in the data active = inhibition above about 32%
FBW7 act: FBW7 E3 ligase activators, primary screen, biochemical, AlphaScreen, human; F-box/WD repeat-containing protein 7 (Homo sapiens), Q969H0; AlphaScreen FBW7–phospho-cyclin E peptide binding, activator screen; normalized activity (activation), % at 26.1 µM; hit rate 0.13% among 650,000; in the data active = normalized activity above about 1.9%;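 note: purified mutant Fbw7 with reduced substrate affinity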
Target sequence (Q969H0 whole entry, looked up): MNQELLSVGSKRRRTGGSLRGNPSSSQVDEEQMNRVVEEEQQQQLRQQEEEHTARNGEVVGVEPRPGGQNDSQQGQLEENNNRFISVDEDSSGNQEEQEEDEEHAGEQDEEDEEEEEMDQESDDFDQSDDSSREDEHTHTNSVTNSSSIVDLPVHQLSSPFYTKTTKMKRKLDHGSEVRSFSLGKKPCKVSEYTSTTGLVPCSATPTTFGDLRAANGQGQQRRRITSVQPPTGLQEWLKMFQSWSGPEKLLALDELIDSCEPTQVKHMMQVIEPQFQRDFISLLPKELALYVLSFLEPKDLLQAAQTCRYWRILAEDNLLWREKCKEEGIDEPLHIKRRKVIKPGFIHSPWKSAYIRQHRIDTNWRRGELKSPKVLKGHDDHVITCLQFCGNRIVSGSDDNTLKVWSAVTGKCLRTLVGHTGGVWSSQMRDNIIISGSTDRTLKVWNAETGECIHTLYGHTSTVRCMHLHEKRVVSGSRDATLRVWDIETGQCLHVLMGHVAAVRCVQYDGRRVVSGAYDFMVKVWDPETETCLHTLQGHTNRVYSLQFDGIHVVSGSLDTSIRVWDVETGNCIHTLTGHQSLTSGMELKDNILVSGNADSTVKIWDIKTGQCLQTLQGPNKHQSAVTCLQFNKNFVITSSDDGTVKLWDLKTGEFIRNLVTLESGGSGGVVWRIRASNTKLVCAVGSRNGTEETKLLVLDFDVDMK
Each line names hits and unclear results; the compound was inactive in the other large screens.

O=c1c2sccc2nc(SCc2ccccc2F)n1-c1ccccc1	none
COc1ccc2c(c1)-c1c(ssc1=S)C(C)(C)N2C(=O)CN1CCC(C)CC1	none
Cc1cc(N2CCCC2)nc(Nc2ccc(NS(=O)(=O)c3ccc(F)cc3)cc2)n1	TEAD-YAP inh 57
OC(COc1ccc(Cl)cc1)CN1C2=NCCN2c2ccccc21 (stereo not drawn)	TEAD-YAP inh 40
Cc1cc2nc(N3CCCN(Cc4c(C)nc5sccn45)CC3)nc(C)c2cc1C	TEAD-YAP inh 32
Cc1ccc(C)c(NS(=O)(=O)c2c(C)ccc3nsnc23)c1	none
NC(=O)/C(=N\O)c1nc(-c2ccc(Cl)cc2)cs1	TEAD-YAP inh 32.2
CC1=C(C(=O)Nc2ccccc2C)C(c2ccccc2)C(C#N)=C(SCC(=O)Nc2ccccc2C)N1 (stereo not drawn)	none
COc1cc(Nc2nc(NCCCN3CCCC3=O)c3ncn(-c4ccsc4)c3n2)cc(OC)c1OC	TEAD-YAP inh 54
CN(Cc1ccccc1)c1ccnc2c(-c3cccc(CO)c3)cnn12	TEAD-YAP inh 76
CC(=O)c1ccc(N=Nc2ccc3nonc3c2N)cc1	TEAD-YAP inh 50
COc1ccc(N2CCN(S(=O)(=O)c3ccc(F)c(C(=O)Nc4cc(C)cc(C)c4)c3)CC2)cc1	none
CC(O)c1ccc(Nc2nccc(-c3cccc(NS(C)(=O)=O)c3)n2)cc1 (stereo not drawn)	TEAD-YAP inh 77
COCCCN1C(=S)NC2c3cc(Br)ccc3OC1(C)C2C (stereo not drawn)	none
N#Cc1cccc(-n2ncc3cc(Nc4ccccc4Cl)ccc32)c1	FBW7 act 2.0
COc1ccc(CNc2nccn3c(-c4ccc(OC)c(OC)c4)cnc23)cc1	none
Cc1ccc(NC(=O)CC2Sc3ccccc3NC2=O)c([N+](=O)[O-])c1 (stereo not drawn)	TEAD-YAP inh 48
Cc1cccc(N2C(=O)/C(=C/C=C/c3ccco3)C(=O)NC2=S)c1	MITF inh 58
O=C(c1ccccc1)N1CCN(c2nc(-c3cccs3)cs2)CC1	none
O=C(Cc1noc2ccccc12)Nc1cccc(-c2ccc(N3CCCC3)nn2)c1	TEAD-YAP inh 48
Cc1ccc(C(=O)c2sc3nc4c(cc3c2N)C(=O)CCC4)cc1	TEAD-YAP inh 47.4
COCCOC(=O)c1[nH]c2c(c1C)C(=O)CC(c1cccs1)C2 (stereo not drawn)	TEAD-YAP inh 49
O=C(Nc1ccccc1C(=O)N1CCCC1)c1ncoc1-c1ccccc1C(F)(F)F	TEAD-YAP inh 63
COc1ccc(-c2nc(C(N)=O)c3[nH]c(=O)n(-c4ccccc4OC)c3n2)cc1	TEAD-YAP inh 48
CC(C)C(=O)Nc1sc2c(c1C(N)=O)CCN(C)C2	none
COC(=O)c1c(C)oc2c1cc(NS(=O)(=O)c1cc(C)ccc1C)c1ccccc12	none
COc1ccc(-c2nc3ccccc3c(=O)n2NCc2ccc(O)cc2)cc1OC	TEAD-YAP inh 40
OCC1(Cc2cccc(Cl)c2)CCCN(Cc2ccccn2)C1 (stereo not drawn)	none
Cc1[nH]n(-c2ccc(Cl)cc2)c(=O)c1/C=N/NC(=O)c1ccc(Br)cc1	none
CC(=O)c1c2c(n3cc4ccccc4cc13)C(=O)c1ccccc1C2=O	none
COc1ccccc1-n1c(=O)[nH]c2c(C(N)=O)nc(-c3cccc(F)c3)nc21	none
COc1ccc(N2C(=O)/C(=C/C=C/c3ccco3)C(=O)NC2=S)c(OC)c1	MITF inh 76
Cc1cc(NC(=O)C(C)NCc2ccc(F)cc2)no1 (stereo not drawn)	none
COc1ccc(N2CCN(Cc3cccs3)CC2)cc1	MITF inh 55
CC1(C)CC(=O)c2cnc3c(-c4ccc(Cl)cc4)cnn3c2C1	TEAD-YAP inh 56.7
CCN1C(=O)/C(=C\c2cc(OC)c(OC)c(OC)c2)C(C(=O)OC)=C1C	none
O=C(O)C(NS(=O)(=O)c1ccc([N+](=O)[O-])cc1)c1ccccc1 (stereo not drawn)	none
Oc1ccc(-c2cnc3c(Nc4ccc5[nH]ccc5c4)nccn23)cc1	TEAD-YAP inh 69
O=C(N/N=C/c1cccnc1)c1ccccc1OCc1ccccc1	none
O=C(N/N=C/c1ccc(O)c2ncccc12)c1ccc(F)cc1	MITF inh 113
c1ccc2[nH]c(CNc3nc(N4CCOCC4)nc4c3ncn4C3CCCCC3)nc2c1	TEAD-YAP inh 74
CCOC(=O)C1CCN(Cc2ccc(F)cc2)CC1	none
CCCC(=O)NC(c1ccc(C)cc1)c1ccc2cccnc2c1O (stereo not drawn)	TEAD-YAP inh 69
O=C(CCCCCn1c(=S)[nH]c2cc3c(cc2c1=O)OCO3)NCc1ccccc1	none
Cc1nc2ccccc2n1CC1CCN(S(=O)(=O)/C=C/c2ccccc2)CC1	TEAD-YAP inh 33
O=C(CN(c1ccccc1)S(=O)(=O)c1ccccc1[N+](=O)[O-])NC1CCCCC1	none
CC1Cc2ccccc2N1c1ncnc(N)c1[N+](=O)[O-] (stereo not drawn)	TEAD-YAP inh 81.5
O=C(Nc1ccccn1)C1(c2cccs2)CCOCC1	none
COc1cc(Nc2nccc(Nc3ccc4c(c3)OCO4)n2)cc(OC)c1OC	TEAD-YAP inh 34
NC(=S)N/N=C/c1c2ccccc2cc2ccccc12	none
c1cc(-n2cnc3c(NCCN4CCOCC4)nc(Nc4ccc(N5CCOCC5)cc4)nc32)cs1	TEAD-YAP inh 61.6
COC(=O)C1=C(C)NC2=C(C(=O)CC(c3cccs3)C2)C1c1ccc(OC(F)(F)F)cc1 (stereo not drawn)	none
O=C(c1cccc(Cl)c1)N1CCN(c2ccc([N+](=O)[O-])c(NCc3ccccc3)c2)CC1	none
CN1C(=O)C(=Cc2ccccc2OCC(=O)O)C(=O)N(C)C1=S	MITF inh 72
Cc1cc(Cl)c(S(=O)(=O)N2CCSCC2)cc1OCC(=O)NC1CCCCC1	TEAD-YAP inh 38.5
O=C(NC1CCc2ccccc21)c1ccc(OC2CCN(C(=O)c3cccnc3)CC2)cc1 (stereo not drawn)	none
CC1CN(c2ccc([N+](=O)[O-])cc2)CCN1S(=O)(=O)c1ccc2ccccc2c1 (stereo not drawn)	none
CCOc1ccccc1C(=O)Nc1ccsc1C(=O)OC	TEAD-YAP inh 55
COc1ccccc1CN[C@H]1C[C@H]2C(=O)N[C@H](CO)C(=O)N2C1	none
O=C(NCC1CCC2(CCN(Cc3cccc4ccccc34)CC2)O1)C1CCOCC1 (stereo not drawn)	none
Oc1ccc(/C=N/n2c(-c3ccncc3)n[nH]c2=S)cc1O	MITF inh 62.9
CCN(CC)C(=O)Sc1nc2ccccc2s1	TEAD-YAP inh 43.8
CCCNc1nc(NCc2cccnc2)nc2c1ncn2C(C)C	none
c1cncc(CNc2nc(N3CCOCC3)nc3c2ncn3-c2ccsc2)c1	TEAD-YAP inh 45
COc1ccc(/C=C2\SC(=O)NC2=Nc2ccccc2)cc1	none
COc1cc(/C=C2/C(=O)N(c3cccc(Cl)c3)N=C2C)ccc1Oc1ccc([N+](=O)[O-])cc1C(F)(F)F	TEAD-YAP inh 42.2

Screening data from PubChem.
